Experimental data taken from PubChem BioAssay AID1159580 (chemical genetic matrix, 2015).
Hit rate of the full screen: of about 5,500 compounds, about 2,000 (36%) were called active. About 18% were inconclusive and are not listed. Cut-off read from the data, not from the text of the source: active = normalized growth mostly below about 0.91 (no sharp cut-off); inconclusive = no clear call, values can overlap the other calls; inactive = mostly above about 0.92. The list shows a part of the results.

Assay: chemical genetic growth profiling, strain panel (AID 1159580);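 note: tested at 20 µM; growth read once vehicle control cultures reached saturation at 30 °C; 1 = growth at the plate median or of vehicle wells; lower values mean less growth of the strain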
Settings: growth OD

Measured: normalized growth

NC[C@H]1O[C@H](OC2[C@@H](N)C[C@@H](N)[C@H](O[C@H]3O[C@H](CO)[C@@H](O)[C@H](N)[C@H]3O)[C@H]2O)[C@H](O)[C@@H](O)[C@@H]1O (some centres undefined)
inactive: S. cerevisiae deletion strains, locus YJR066W, strain TOR1, active compounds read low 0.956 | S. cerevisiae deletion strains, locus YJR075W, strain HOC1, active compounds read low 0.996 | S. cerevisiae deletion strains, locus YKL009W, strain mrt4, active compounds read low 0.985 | S. cerevisiae deletion strains, locus YKL068W, active compounds read low 0.986 | S. cerevisiae deletion strains, locus YKL085W, strain MDH1 (second series), active compounds read low 0.98 | S. cerevisiae deletion strains, locus YKL085W, strain MDH1, active compounds read low 0.98 | S. cerevisiae deletion strains, locus YKL160W, strain elf1, active compounds read low 0.979 | S. cerevisiae deletion strains, locus YKR001C, strain vps1, active compounds read low 0.994 | S. cerevisiae deletion strains, locus YKR026C, strain gcn3, active compounds read low 0.998 | S. cerevisiae deletion strains, locus YKR091W, strain srl3, active compounds read low 1.01 | S. cerevisiae deletion strains, locus YLL001W, strain dnm1, active compounds read low 0.973 | S. cerevisiae deletion strains, locus YLL026W, active compounds read low 1.01 | S. cerevisiae deletion strains, locus YLL041C, strain sdh2, active compounds read low 0.999 | S. cerevisiae deletion strains, locus YLR027C, strain aat2, active compounds read low 1.01 | S. cerevisiae deletion strains, locus YLR039C, strain RIC1, active compounds read low 0.927 | S. cerevisiae deletion strains, locus YLR058C, strain SHM2, active compounds read low 0.978 | S. cerevisiae deletion strains, locus YLR102C, strain apc9, active compounds read low 0.984 | S. cerevisiae deletion strains, locus YLR113W, strain HOG1, active compounds read low 1 | S. cerevisiae deletion strains, locus YLR221C, strain rsa3, active compounds read low 1.01 | S. cerevisiae deletion strains, locus YLR258W, strain gsy2, active compounds read low 1 | S. cerevisiae deletion strains, locus YLR262C, strain YPT6 (second series), active compounds read low 0.994 | S. cerevisiae deletion strains, locus YLR262C, strain YPT6, active compounds read low 1.04 | S. cerevisiae deletion strains, locus YLR268W, strain sec22, active compounds read low 0.986 | S. cerevisiae deletion strains, locus YLR320W, strain mms22, active compounds read low 0.987 | S. cerevisiae deletion strains, locus YLR330W, strain CHS5, active compounds read low 0.993 | S. cerevisiae deletion strains, locus YLR342W, strain FKS1 (second series), active compounds read low 1 | S. cerevisiae deletion strains, locus YLR342W, strain FKS1, active compounds read low 0.995 | S. cerevisiae deletion strains, locus YLR357W, strain rsc2, active compounds read low 0.979 | S. cerevisiae deletion strains, locus YLR370C, strain arc18, active compounds read low 0.993 | S. cerevisiae deletion strains, locus YLR371W, strain rom2, active compounds read low 0.981 | S. cerevisiae deletion strains, locus YLR384C, strain iki3, active compounds read low 0.994 | S. cerevisiae deletion strains, locus YLR418C, strain cdc73, active compounds read low 0.97 | S. cerevisiae deletion strains, locus YML016C, strain PPZ1, active compounds read low 0.99 | S. cerevisiae deletion strains, locus YML032C, strain rad52, active compounds read low 0.984 | S. cerevisiae deletion strains, locus YML120C, strain ndi1, active compounds read low 0.999 | S. cerevisiae deletion strains, locus YML124C, strain tub3, active compounds read low 0.984 | S. cerevisiae deletion strains, locus YMR058W, strain fet3, active compounds read low 1 | S. cerevisiae deletion strains, locus YMR078C, strain ctf18, active compounds read low 0.969 | S. cerevisiae deletion strains, locus YMR125W, strain sto1, active compounds read low 0.973 | S. cerevisiae deletion strains, locus YMR129W, active compounds read low 0.997 | S. cerevisiae deletion strains, locus YMR205C, strain PFK2, active compounds read low 0.975 | S. cerevisiae deletion strains, locus YMR223W, strain ubp8, active compounds read low 0.957 | S. cerevisiae deletion strains, locus YMR231W, strain pep5, active compounds read low 0.993 | S. cerevisiae deletion strains, locus YMR263W, strain SAP30, active compounds read low 0.999 | S. cerevisiae deletion strains, locus YMR307W, strain GAS1, active compounds read low 1.03 | S. cerevisiae deletion strains, locus YNL067W, strain RPL9B, active compounds read low 0.997 | S. cerevisiae deletion strains, locus YNL071W, strain lat1, active compounds read low 0.998 | S. cerevisiae deletion strains, locus YNL153C, strain GIM3, active compounds read low 0.993 | S. cerevisiae deletion strains, locus YNL183C, strain NPR1, active compounds read low 0.969 | S. cerevisiae deletion strains, locus YNL209W, strain ssb2, active compounds read low 0.996 | S. cerevisiae deletion strains, locus YNL233W, strain BNI4, active compounds read low 0.993 | S. cerevisiae deletion strains, locus YNL248C, strain rpa49, active compounds read low 0.988 | S. cerevisiae deletion strains, locus YNL250W, strain rad50, active compounds read low 0.974 | S. cerevisiae deletion strains, locus YNL271C, strain bni1, active compounds read low 0.978 | S. cerevisiae deletion strains, locus YNL298W, strain CLA4, active compounds read low 0.97 | S. cerevisiae deletion strains, locus YNL307C, strain MCK1, active compounds read low 0.971 | S. cerevisiae deletion strains, locus YNL322C, strain KRE1 (second series), active compounds read low 0.986 | S. cerevisiae deletion strains, locus YNL322C, strain KRE1, active compounds read low 0.996 | S. cerevisiae deletion strains, locus YNR049C, strain mso1, active compounds read low 0.992 | S. cerevisiae deletion strains, locus YNR052C, strain pop2, active compounds read low 0.973 | S. cerevisiae deletion strains, locus YOL006C, strain TOP1, active compounds read low 0.968 | S. cerevisiae deletion strains, locus YOL012C, strain htz1 1.24 | S. cerevisiae deletion strains, locus YOL147C, strain pex11, active compounds read low 0.982 | S. cerevisiae deletion strains, locus YOR001W, strain rrp6, active compounds read low 1.02 | S. cerevisiae deletion strains, locus YOR061W, strain CKA2, active compounds read low 0.989 | S. cerevisiae deletion strains, locus YOR069W, strain VPS5, active compounds read low 0.989 | S. cerevisiae deletion strains, locus YOR070C, strain gyp1, active compounds read low 0.998 | S. cerevisiae deletion strains, locus YOR080W, strain dia2, active compounds read low 1 | S. cerevisiae deletion strains, locus YOR083W, strain WHI5, active compounds read low 0.988 | S. cerevisiae deletion strains, locus YOR106W, strain vam3, active compounds read low 0.976 | S. cerevisiae deletion strains, locus YOR136W, strain idh2, active compounds read low 0.984 | S. cerevisiae deletion strains, locus YOR144C, strain elg1, active compounds read low 0.987 | S. cerevisiae deletion strains, locus YOR184W, strain ser1, active compounds read low 0.971 | S. cerevisiae deletion strains, locus YOR231W, strain MKK1, active compounds read low 0.983 | S. cerevisiae deletion strains, locus YOR265W, strain rbl2, active compounds read low 1 | S. cerevisiae deletion strains, locus YOR270C, strain vph1, active compounds read low 1.02 | S. cerevisiae deletion strains, locus YOR290C, strain snf2, active compounds read low 0.949 | S. cerevisiae deletion strains, locus YOR316C, strain cot1, active compounds read low 0.98 | S. cerevisiae deletion strains, locus YPL051W, strain arl3, active compounds read low 0.992 | S. cerevisiae deletion strains, locus YPL078C, strain atp4, active compounds read low 0.992 | S. cerevisiae deletion strains, locus YPL106C, strain sse1, active compounds read low 0.998 | S. cerevisiae deletion strains, locus YPL240C, strain hsp82, active compounds read low 0.987 | S. cerevisiae deletion strains, locus YPL256C, strain CLN2, active compounds read low 0.994 | S. cerevisiae deletion strains, locus YPR119W, strain clb2, active compounds read low 0.977 | S. cerevisiae deletion strains, locus YPR141C, strain kar3, active compounds read low 0.962 | S. cerevisiae deletion strains, locus YPR163C, strain tif3, active compounds read low 0.978 | S. cerevisiae deletion strains, locus YPR167C, strain met16, active compounds read low 0.981 | S. cerevisiae deletion strains, strain wtn01, active compounds read low 0.989 | S. cerevisiae strains, strain wild type, active compounds read low 0.995
